# From the supplement of paper PMC11732987, “Enantioselective OTUD7B fragment discovery through chemoproteomics screening and high-throughput optimisation” (Communications Chemistry, 2025)
# Unmarked numbers belong to inactive results.
# Columns and labels:
# Assay in all cases: log2 ratio of Biotin-Ahx-Ub-VS probe labelling (fragment/DMSO); higher = less target engagement (more negative = stronger competition), active = hit call of the paper (q ≤ 0.05, log2 ratio ≤ -1)
# Conditions in all cases: compound concentration: 200 uM; treatment time: 3 h
# ALG13 = target: T1, ALG13 (UniProt Q9NP73)
# T1 sequence (whole entry): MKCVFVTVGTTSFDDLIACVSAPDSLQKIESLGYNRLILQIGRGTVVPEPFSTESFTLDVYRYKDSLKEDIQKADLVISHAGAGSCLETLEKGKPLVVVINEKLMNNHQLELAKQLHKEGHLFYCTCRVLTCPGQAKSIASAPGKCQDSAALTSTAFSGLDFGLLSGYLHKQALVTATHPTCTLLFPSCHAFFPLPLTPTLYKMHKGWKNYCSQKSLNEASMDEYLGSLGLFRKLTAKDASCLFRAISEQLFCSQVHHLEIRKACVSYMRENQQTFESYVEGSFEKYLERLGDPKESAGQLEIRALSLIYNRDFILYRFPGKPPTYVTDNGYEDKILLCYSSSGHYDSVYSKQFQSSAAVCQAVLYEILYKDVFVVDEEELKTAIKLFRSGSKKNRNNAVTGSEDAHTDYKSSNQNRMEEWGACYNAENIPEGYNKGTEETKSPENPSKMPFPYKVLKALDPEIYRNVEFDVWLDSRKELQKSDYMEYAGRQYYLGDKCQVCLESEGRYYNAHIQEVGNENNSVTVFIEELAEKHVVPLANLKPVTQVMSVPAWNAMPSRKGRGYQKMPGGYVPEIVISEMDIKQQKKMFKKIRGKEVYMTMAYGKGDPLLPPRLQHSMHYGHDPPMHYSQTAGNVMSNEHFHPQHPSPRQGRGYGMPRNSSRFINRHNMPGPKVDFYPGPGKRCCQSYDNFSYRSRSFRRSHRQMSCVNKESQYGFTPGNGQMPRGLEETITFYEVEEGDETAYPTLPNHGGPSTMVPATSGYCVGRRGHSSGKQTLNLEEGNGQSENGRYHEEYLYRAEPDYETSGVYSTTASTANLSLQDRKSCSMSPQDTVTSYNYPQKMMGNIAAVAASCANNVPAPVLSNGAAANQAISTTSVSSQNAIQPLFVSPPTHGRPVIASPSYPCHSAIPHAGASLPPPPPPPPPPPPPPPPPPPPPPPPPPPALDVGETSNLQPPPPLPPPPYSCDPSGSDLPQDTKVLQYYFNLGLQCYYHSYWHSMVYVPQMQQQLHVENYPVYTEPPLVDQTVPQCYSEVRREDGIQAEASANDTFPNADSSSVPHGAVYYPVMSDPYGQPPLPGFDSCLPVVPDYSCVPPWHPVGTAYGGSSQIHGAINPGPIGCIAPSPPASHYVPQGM
# Summary of the method: (§1)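 Lysate from HEK293T cells, 495 µg per sample in Tris/CHAPS/IGEPAL buffer with protease inhibitors, was treated for 3 h in triplicate with fragment at 200 µM or vehicle. Biotin-Ahx-Ub-VS was next added at 0.5 µM final for 1 h. The labelled DUBs were enriched with NeutrAvidin, digested with LysC and trypsin, and run by diaPASEF LC-MS/MS, with values given as average log2 fragment/vehicle ratios by unpaired t-test on global-median-normalised Spectronaut quantities of proteins with ≥2 unique peptides.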
# ATXN3 = ATXN3 (UniProt P54252)
# Summary of the method: as §1
# BAP1 = target: T2, BAP1 (UniProt Q92560)
# T2 sequence (whole entry): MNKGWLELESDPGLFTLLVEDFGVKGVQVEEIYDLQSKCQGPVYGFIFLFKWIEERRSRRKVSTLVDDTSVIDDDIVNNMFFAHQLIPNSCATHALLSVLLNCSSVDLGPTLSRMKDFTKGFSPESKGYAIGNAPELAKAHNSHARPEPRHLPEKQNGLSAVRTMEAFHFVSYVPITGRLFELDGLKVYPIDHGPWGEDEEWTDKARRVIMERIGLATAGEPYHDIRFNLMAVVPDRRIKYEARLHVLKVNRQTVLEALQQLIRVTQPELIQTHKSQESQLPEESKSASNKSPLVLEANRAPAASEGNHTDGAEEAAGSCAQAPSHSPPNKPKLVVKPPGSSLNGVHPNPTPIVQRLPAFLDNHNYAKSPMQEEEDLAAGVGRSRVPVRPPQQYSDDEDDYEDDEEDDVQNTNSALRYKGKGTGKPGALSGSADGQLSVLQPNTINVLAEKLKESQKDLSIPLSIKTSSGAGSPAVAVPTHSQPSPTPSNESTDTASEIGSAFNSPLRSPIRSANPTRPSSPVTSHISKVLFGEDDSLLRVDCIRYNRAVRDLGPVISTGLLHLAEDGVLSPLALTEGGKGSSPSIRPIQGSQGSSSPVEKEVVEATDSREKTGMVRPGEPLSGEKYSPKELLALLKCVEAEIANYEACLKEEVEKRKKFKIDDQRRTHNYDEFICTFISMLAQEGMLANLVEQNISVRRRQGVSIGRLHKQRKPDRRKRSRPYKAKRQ
# Summary of the method: as §1
# EIF3F = EIF3F (UniProt O00303)
# Summary of the method: as §1
# EIF3H = EIF3H (UniProt O15372)
# Summary of the method: as §1
# FAM105A = target: T3, FAM105A (UniProt Q9NUU6)
# T3 sequence (whole entry): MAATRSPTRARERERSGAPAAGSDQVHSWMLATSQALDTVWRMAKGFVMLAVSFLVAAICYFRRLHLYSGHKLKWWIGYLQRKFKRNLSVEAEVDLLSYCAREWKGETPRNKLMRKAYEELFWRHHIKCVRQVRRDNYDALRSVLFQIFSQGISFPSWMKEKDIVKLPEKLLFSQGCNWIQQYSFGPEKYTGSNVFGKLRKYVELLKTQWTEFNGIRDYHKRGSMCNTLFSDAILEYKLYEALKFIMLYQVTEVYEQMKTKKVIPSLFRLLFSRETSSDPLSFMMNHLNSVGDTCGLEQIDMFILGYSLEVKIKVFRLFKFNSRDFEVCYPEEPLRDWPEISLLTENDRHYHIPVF
# Summary of the method: as §1
# OTUB1 = OTUB1 (UniProt Q96FW1)
# Summary of the method: as §1
# OTUD4 = target: T4, OTUD4 (UniProt Q01804)
# T4 sequence (whole entry): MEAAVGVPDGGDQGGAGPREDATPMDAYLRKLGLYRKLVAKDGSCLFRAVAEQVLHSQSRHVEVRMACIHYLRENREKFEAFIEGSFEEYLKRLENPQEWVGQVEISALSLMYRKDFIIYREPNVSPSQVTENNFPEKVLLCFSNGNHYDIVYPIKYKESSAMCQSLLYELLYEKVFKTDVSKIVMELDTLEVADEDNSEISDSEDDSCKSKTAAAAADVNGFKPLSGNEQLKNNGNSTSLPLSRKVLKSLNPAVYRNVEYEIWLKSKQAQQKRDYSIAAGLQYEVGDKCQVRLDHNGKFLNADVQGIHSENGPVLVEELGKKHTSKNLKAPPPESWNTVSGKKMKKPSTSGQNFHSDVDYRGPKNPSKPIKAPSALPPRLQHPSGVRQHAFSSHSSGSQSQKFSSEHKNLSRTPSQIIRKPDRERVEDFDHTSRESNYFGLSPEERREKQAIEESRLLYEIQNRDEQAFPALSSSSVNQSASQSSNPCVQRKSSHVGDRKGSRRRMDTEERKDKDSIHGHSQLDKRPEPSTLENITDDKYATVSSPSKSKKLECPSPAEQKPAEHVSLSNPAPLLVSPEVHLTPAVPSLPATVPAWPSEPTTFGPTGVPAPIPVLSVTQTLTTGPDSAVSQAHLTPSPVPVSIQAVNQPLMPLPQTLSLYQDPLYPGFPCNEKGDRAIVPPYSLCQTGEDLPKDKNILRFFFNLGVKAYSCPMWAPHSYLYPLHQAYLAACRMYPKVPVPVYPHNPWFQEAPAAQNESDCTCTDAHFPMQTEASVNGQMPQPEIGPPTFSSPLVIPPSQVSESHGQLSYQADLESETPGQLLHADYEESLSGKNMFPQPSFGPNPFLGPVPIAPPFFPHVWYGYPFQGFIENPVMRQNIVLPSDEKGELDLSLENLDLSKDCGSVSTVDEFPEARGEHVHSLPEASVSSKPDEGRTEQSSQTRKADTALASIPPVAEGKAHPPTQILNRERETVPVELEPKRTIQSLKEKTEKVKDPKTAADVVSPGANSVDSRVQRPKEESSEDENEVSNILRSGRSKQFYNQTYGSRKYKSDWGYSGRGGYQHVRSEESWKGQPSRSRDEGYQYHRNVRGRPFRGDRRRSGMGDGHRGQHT
# Summary of the method: as §1
# OTUD5 = target: T5, OTUD5 (UniProt Q96G74)
# T5 sequence (whole entry): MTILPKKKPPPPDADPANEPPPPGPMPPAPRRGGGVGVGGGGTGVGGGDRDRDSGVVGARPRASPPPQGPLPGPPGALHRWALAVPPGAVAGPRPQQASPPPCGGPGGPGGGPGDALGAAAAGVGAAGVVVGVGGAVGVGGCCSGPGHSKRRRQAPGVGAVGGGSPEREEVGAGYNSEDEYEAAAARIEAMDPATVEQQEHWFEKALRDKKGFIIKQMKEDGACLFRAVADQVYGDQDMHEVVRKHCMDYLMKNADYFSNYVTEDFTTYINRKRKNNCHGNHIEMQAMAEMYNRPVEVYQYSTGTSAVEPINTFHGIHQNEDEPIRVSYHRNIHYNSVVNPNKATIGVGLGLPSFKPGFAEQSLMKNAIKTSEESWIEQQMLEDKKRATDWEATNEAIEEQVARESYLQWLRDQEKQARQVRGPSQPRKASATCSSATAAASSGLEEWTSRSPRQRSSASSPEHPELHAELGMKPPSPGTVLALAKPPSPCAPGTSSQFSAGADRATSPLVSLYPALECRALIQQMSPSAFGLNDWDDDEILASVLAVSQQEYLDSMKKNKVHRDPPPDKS
# Summary of the method: as §1
# EIF3H, sequence (O15372 whole entry): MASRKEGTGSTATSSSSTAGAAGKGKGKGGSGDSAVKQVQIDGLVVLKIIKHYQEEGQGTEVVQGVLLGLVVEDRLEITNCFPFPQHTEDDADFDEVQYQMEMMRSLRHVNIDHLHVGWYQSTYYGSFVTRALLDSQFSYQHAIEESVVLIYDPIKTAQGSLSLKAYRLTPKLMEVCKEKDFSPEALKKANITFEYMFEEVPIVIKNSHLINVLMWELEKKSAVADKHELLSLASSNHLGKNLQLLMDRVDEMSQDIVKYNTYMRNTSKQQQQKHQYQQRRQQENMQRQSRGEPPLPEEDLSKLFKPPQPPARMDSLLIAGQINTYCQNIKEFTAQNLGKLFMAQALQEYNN
# OTUB1, sequence (Q96FW1 whole entry): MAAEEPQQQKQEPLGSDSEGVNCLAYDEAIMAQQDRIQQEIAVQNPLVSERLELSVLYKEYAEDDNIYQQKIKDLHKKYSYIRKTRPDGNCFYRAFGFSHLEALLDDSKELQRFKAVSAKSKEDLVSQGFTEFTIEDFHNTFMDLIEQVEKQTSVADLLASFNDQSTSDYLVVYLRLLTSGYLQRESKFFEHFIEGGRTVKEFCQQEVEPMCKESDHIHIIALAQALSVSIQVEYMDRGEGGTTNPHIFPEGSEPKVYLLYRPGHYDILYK
# ATXN3, sequence (P54252 whole entry): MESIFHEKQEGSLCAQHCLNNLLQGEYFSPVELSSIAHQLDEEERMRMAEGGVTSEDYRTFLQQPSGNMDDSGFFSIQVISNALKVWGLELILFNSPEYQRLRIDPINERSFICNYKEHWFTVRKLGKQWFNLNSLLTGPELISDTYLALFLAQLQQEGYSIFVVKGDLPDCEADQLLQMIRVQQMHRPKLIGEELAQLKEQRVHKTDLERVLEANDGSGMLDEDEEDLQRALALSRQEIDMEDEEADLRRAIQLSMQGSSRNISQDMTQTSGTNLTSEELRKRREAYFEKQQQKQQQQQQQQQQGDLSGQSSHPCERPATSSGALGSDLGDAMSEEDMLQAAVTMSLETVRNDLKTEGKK
# EIF3F, sequence (O00303 whole entry): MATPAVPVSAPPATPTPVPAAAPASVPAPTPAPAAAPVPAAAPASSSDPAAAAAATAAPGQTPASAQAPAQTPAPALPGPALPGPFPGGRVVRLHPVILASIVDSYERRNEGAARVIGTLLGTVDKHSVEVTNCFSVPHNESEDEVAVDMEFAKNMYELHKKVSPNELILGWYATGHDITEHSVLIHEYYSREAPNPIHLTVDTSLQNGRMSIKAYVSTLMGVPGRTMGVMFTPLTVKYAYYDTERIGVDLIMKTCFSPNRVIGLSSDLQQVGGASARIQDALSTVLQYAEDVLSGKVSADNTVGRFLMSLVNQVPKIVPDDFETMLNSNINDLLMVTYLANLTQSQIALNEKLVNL
smiles,measurement,setting,value
Cc1ccn2cc(CNC(=O)CCl)nc2c1.Cl,log2 ratio of Biotin-Ahx-Ub-VS probe labelling,ALG13,0.193
same,log2 ratio of Biotin-Ahx-Ub-VS probe labelling,ATXN3,-0.103
same,log2 ratio of Biotin-Ahx-Ub-VS probe labelling,BAP1,-1.14 (active)
same,log2 ratio of Biotin-Ahx-Ub-VS probe labelling,EIF3F,-0.185
same,log2 ratio of Biotin-Ahx-Ub-VS probe labelling,EIF3H,0.253
same,log2 ratio of Biotin-Ahx-Ub-VS probe labelling,FAM105A,0.254
same,log2 ratio of Biotin-Ahx-Ub-VS probe labelling,OTUB1,0.0771
same,log2 ratio of Biotin-Ahx-Ub-VS probe labelling,OTUD4,-0.505
same,log2 ratio of Biotin-Ahx-Ub-VS probe labelling,OTUD5,-0.214
